Where “and” joins values, the source holds several entries; their conditions need not be identical. Equal values may be shown once. Compounds without any hit were thinned out: in the full panel of roughly 83,000, 20% have a hit.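 Interpretation: 100, growth as untreated; towards 0, rising growth inhibition; 0, no net growth; 0 to -100, cell death. Compounds scoring below 10 were considered active.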 Values without a mark were called inactive. Calls of active or inactive are those of the source.

In the assay the test system is 786-0 renal. Description: NCI-60 one-dose screen, 48 h (100 = growth as untreated, 0 = no growth, -100 = all killed). As to conditions: 10 µM.
For `O=C(CNS(=O)(=O)Cc1ccccc1)NNc1ccccc1`, the growth was 76.6%.
To `COc1ccc2c(c1)[nH]c1c(/C=C/c3ccccc3)nccc12` belongs 62.9%.
Turning to `COc1ccc(C(C#N)=C2C=CC(=NO)C=C2)cc1`, the growth is 34.9%.
Consider `CCOC(=O)[C@]1(Br)CC[C@@]1(Br)C(=O)OCC`, for which the growth was 118%.
To `Cc1cc(C)c(N2C(=O)CC(Sc3ccccc3N)C2=O)c(C)c1` (stereo unspecified) belongs 112%; to `O=C1C=CC(=O)N1c1ccc(N2C(=O)C=CC2=O)cc1`, 103%.
Next, `O=C1C(Cl)=C(Cl)C(Cl)(Cl)C(Cl)C1(Cl)Cl` (stereo unspecified): 102%.
Consider `O=C(O)c1ccccc1.[Ag]`, for which the growth was 108%.
As to `ClCCn1c(CCl)nc2ccc(Cl)cc21`, the growth is -59.9% (active).
In the case of `COc1cc(N)ccc1Nc1c2ccccc2nc2ccccc12`, the growth is 69.4%.
As for `O=C1c2ccccc2CCC1(Br)Br`, the growth was 14.8%.
Take `CN(C)CCNc1cccc2sc3ccc(O)cc3c(=O)c12`: the growth was 63.3%.
With `CN(C)c1ccc(/C=C/c2ccnc3ccccc23)cc1N`, the growth is 85.6%.
Next, `Cn1c2nc3ccccc3c-2nc2ccccc21`: 96.6% and 94.4%; `S=C1SCN(CCc2ccccc2)CN1CCc1ccccc1`: 117%.
For `CN(CC(=O)O)c1ccc(/C=C/c2ccnc3ccccc23)cc1`, the growth was 95.8%.
With `O=S(=O)(c1cc(Cl)ccc1O)c1cc(Cl)ccc1O`, the growth was 86.7%.
With `O=[N+]([O-])c1cc(S(=O)(=O)Nc2ccccc2)ccc1Cl`, the growth was 100%.
Next, `Cc1cc(Cl)ccc1NC(=O)/C(Cl)=C1/Sc2ccccc2NC1=O`: 92.9%; `O=Nc1ccc(Nc2ccccc2)cc1`: 80%; `Cn1ncc2cc3c(Nc4ccc(Cl)cc4)cccc3nc21`: 89.3%.

For the origin of these results see PubChem BioAssay (NCI).
